From PubChem BioAssay AID687043 (Milwaukee Institute for Drug Discovery, 2013)
In all, about 16,000 compounds went through this assay and about 250 (1.6%) were called active. The sample as a whole holds a higher share of actives than the screen did. Unmarked numbers belong to inactive results.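 Rule for the calls: active = inhibition above the average over every tested compound plus 3 SD (cut at about 40% in these data); inactive = the rest.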

What follows are molecules tested on Hepatitis C virus NS3 helicase (assay: compounds blocking NS3h DNA binding – biochemical, fluorescence polarization, ChemBridge library, primary screen (AID 687043)). Details: NS3h Cy5-dT15 DNA binding, at 100 µM, hits give high values.

With `CCOc1cc(C=C2C(=O)NC(=O)NC2=O)cc(Br)c1OCCOc1ccccc1C` as the molecule, how does the inhibition read?
Its inhibition is 51.3% (active).

With `Nc1ccc(Cc2ccc(N)c(Cl)c2)cc1Cl` as the molecule, how does the inhibition read?
Its inhibition is 7.3%.

For `Cc1ccccc1CN1CCN(C(=O)COc2ccc(Cl)cc2)CC1`, which inhibition is on record?
The inhibition was 8.5%.

With `COc1cc(C)cc2oc(=O)c3c(c12)CCC3` as the molecule, how does the inhibition read?
Its inhibition is -2.5%.

Which inhibition does the source give for `COc1cccc(CN2CCN(Cc3ccccc3OC)CC2)c1` here?
The inhibition was -10.1%.
